Assay outcomes deposited in PubChem BioAssay by National Center for Advancing Translational Sciences (NCATS).
NPSR antag = qHTS Assay for Antagonists of the Neuropeptide S Receptor: cAMP Signal Transduction | actives 1% (n = 220,000) | AID 1461, 2008 | Q6W5P4 | CHO-NPSR cells, cAMP TR-FRET, antagonist mode | Potency, µM (top dose mostly 38.3 µM), inactives show at the highest dose activity change, negative = inhibition, most hits filed as inhibitors; further: potency means the concentration at half of the fitted maximal effect; nearly all actives have a fitted effect of over 50% in size
Target sequence (Q6W5P4 whole entry, looked up): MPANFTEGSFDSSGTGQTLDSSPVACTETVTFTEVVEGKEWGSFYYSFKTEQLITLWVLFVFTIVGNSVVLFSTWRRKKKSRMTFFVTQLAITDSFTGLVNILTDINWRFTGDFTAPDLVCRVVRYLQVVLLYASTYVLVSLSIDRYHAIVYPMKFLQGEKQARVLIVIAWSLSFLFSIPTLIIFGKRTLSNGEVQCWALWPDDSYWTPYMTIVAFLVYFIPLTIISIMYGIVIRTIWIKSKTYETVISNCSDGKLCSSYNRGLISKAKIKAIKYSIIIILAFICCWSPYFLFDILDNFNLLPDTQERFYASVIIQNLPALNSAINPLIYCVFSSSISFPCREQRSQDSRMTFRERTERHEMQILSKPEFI
ALDH1A1 block = qHTS Assay for Inhibitors of Aldehyde Dehydrogenase 1 (ALDH1A1). Aldehyde dehydrogenase 1A1 (Homo sapiens), P00352. Potency, µM (highest dose often 75.3 µM), for inactives: at the highest dose activity, negative = inhibition, most hits filed as inhibitors. Purified ALDH1A1, NADH fluorescence, propionaldehyde substrate. AID 1030, 2008. actives 7.3% (n = 220,000); active means well fitted inhibition curve with a large enough effect, not every such curve was filed as active; inconclusive means small, poorly fitted or top-dose-only effect, or another doubt; inactive means no such curve, though single readings can be large or run the other way;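 further: potency means the concentration at half of the fitted maximal effect; plate controls were no enzyme wells and a reference inhibitor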
IMPase cell inh = qHTS Assay for Identifying the Cell-Membrane Permeable IMPase Inhibitors; CHO-M1 cells, IP1 accumulation, HTRF TR-FRET ratio; inhibition (IP1 accumulation), % at 46.1 µM; 120,000 tested, under 10 active; AID 901, 2007; active means well fitted curve in the direction sought with a large enough effect in the signal ratio, not every such curve was filed as active; inconclusive means small, poorly fitted or top-dose-only effect, or a change in a side signal; inactive means no such curve, though single readings can be large or run the other way; the % refers to the signal ratio;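 further: cells stimulated with carbachol in lithium chloride buffer; plate controls were DMSO basal wells for no effect and reference inhibitor wells for full effect; higher means more IMPase inhibition seen as more IP1 and lower FRET ratio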
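Measured: the HTRF emission ratio (665/620 nm) plus the 620 nm donor channel, each fitted to the Hill equation to give AC50. Cells were CHO-M1 given compounds up to 46 uM and a 30 min carbachol stimulation at 37C.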
HPGD inh = qHTS Assay for Inhibitors of HPGD (15-Hydroxyprostaglandin Dehydrogenase) | actives 4.3% (n = 150,000) | purified HPGD, NADH fluorescence kinetic, PGE2 substrate | 15-hydroxyprostaglandin dehydrogenase [NAD(+)] (Homo sapiens), P15428 | Potency, µM, for the others: at the top dose activity change, negative = inhibition, most hits filed as inhibitors; active means well fitted inhibition curve with a large enough effect, not every such curve was filed as active; inconclusive means small, poorly fitted or top-dose-only effect, or another doubt; inactive means no such curve, though single readings can be large or run the other way; further: potency means the concentration at half of the fitted maximal effect
Target sequence (P15428 whole entry, looked up): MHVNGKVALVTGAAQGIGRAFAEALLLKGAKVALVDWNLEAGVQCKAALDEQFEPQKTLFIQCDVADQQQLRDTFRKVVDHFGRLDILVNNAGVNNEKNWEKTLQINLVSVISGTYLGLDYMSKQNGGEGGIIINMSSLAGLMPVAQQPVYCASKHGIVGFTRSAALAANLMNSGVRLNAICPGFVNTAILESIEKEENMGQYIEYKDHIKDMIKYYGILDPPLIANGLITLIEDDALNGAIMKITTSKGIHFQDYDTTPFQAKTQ
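NADH formation kinetics: reaction with 30 uM PGE2 and 1 mM NAD+ (final), 20 nM enzyme, Tris-HCl pH 8 with Tween 20, after 15 min compound preincubation at room temperature. Fluorescence change, last versus first of five reads.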
12-hLO inh = qHTS Assay for Inhibitors of 12-hLO (12-human lipoxygenase); Polyunsaturated fatty acid lipoxygenase ALOX12 (Homo sapiens), P18054; purified 12-hLO, xylenol orange hydroperoxide absorbance; Potency, µM (highest dose often 57.1 µM), for the others: top-dose activity change, negative = inhibition, actives largely listed as inhibitors; actives 0.12% (n = 150,000); AID 1452, 2008; further: potency means the concentration at half of the fitted maximal effect; nearly all actives have a fitted effect of over 55% in size
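150 nM 12hLO, 25 mM Hepes pH 7.0 + 0.01% Triton X-100; cpd preinc 15 min RT; 40 uM arachidonic acid, 30 min RT; Fe-XO 30 min; A573/A405 ratio as read-out.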
IMPase Li inh = qHTS Assay for Identifying the Cell-Membrane Permeable IMPase Inhibitors: Potentiation with Lithium. Potency, µM (highest dose often 59.4 µM), for the others: at the highest dose activity, negative = IMPase inhibition, most hits filed as inhibitors. actives 0.35% (n = 210,000). CHO-M1 cells, IP1 TR-FRET (IP-One), carbachol + lithium;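 further: IP1 builds up when IMPase is blocked and the TR-FRET signal falls; potency means the concentration at half of the fitted maximal effect; plate controls were basal vehicle for no effect and high inhibitor control for full effect; nearly all actives have a fitted effect of over 50% in size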
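Concentration–response in CHO-M1 cells, lithium-potentiated; 30 min at 37C. IP1 detected by competitive TR-FRET after 10 min lysis at RT. Hill-fitted AC50.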
Numbers without * were called inactive; [ ] = remark or other dose. A selection: hits, their analogues and other compounds. The true share with any hit is near 8.9%. Unless noted, the call rests on the fitted dose curve; in most records, active means well fitted curve in the direction sought with a large enough effect; inconclusive means small, poorly fitted or top-dose-only effect, or another doubt; inactive means no such curve, though single readings can be large; an effect the other way counts as inactive or inconclusive. Unless noted, on the % scale 0 is the no-effect control and ±100 the full control effect.

Screening COc1ccc(C(=O)Nc2nnc(C(C)C)s2)cc1OC returned IMPase cell inh -3.
For O=C1CN(/N=C/c2ccc([N+](=O)[O-])o2)C(=O)N1 the results were NPSR antag -27%, ALDH1A1 block -2%, HPGD inh 2%, 12-hLO inh -6% and IMPase Li inh 1%.
For Cc1cc(C)cc(Oc2ccc(NC(=O)C3CC=CCC3C(=O)O)cc2)c1 (stereo not drawn) the results were NPSR antag -3%, ALDH1A1 block 2.8µM* and IMPase Li inh 2%.
For O=C(Cn1cc(C(F)(F)F)cc(Cl)c1=O)Nc1ccc(N2CCOCC2)cc1 the results were NPSR antag 1%, ALDH1A1 block 2% and IMPase Li inh 1%.
`Cc1ccccc1NC(=S)N(CCc1c(C)[nH]c2ccc(F)cc12)Cc1cccnc1` gave NPSR antag -57%, ALDH1A1 block inconclusive and IMPase Li inh 9%.
For CC(=O)c1cccc(NC(=S)NC(=O)Cc2ccccc2)c1 the results were NPSR antag -13%, ALDH1A1 block inconclusive and IMPase Li inh -7%.
For CC(C)(C)N1CSC(=S)N(Cc2ccccc2)C1 the results were NPSR antag -14%, ALDH1A1 block 32µM* and IMPase Li inh -4%.
`O=C(c1ccco1)c1nnn(Cc2ccccc2)c1-c1ccccc1` gave NPSR antag -23%[46.1 µM], ALDH1A1 block 11µM*, IMPase cell inh inconclusive, HPGD inh -11%, 12-hLO inh -9% and IMPase Li inh 6%[38.3 µM].
Screening CCN(CC)CCNc1nc(-c2ccc(OC)cc2)c(-c2ccc(OC)cc2)s1 returned NPSR antag 23% and ALDH1A1 block -13%.
For CC1CCC(NC(=O)N(CCCl)N=O)CC1 (stereo not drawn) the results were ALDH1A1 block 13µM*, HPGD inh -9%, 12-hLO inh -5% and IMPase Li inh 3%.
Screening Cc1noc(C)c1-c1cc(NC2CC2)ncn1 returned ALDH1A1 block -6%, HPGD inh -3%, 12-hLO inh -7% and IMPase Li inh 4%.
For CCOC(=O)/C(=C\c1cccc(O)c1)c1nc2sc(C)c(C)c2c(=O)[nH]1 the results were NPSR antag 10µM*, ALDH1A1 block 7.9µM*, HPGD inh 7.9µM*, 12-hLO inh -13% and IMPase Li inh 14%.
For COC(=O)CC1=NN(c2ccccc2)C(=O)/C1=C\c1ccc(OC)cc1 the results were NPSR antag -6%, ALDH1A1 block inconclusive, HPGD inh 14µM*, 12-hLO inh -3% and IMPase Li inh 4%.
For Cc1cccc(-n2c(=S)[nH]c3nc4c(cc3c2=O)COC(C)(C)C4)c1 the results were NPSR antag 43% and ALDH1A1 block 0.71µM*.
For O=C(COC(=O)c1ccc(NS(=O)(=O)c2cccs2)cc1)NCC1CCCO1 (stereo not drawn) the results were NPSR antag -12%, ALDH1A1 block inconclusive and IMPase Li inh 4%.
For Fc1ccccc1C1c2cccn2CCN1C(=S)Nc1ccc(Br)cc1 (stereo not drawn) the results were NPSR antag -54%, ALDH1A1 block 14µM* and IMPase Li inh 17%.
Cc1ccc(-n2cccc2/C=C2\C(=N)N3N=C(C(C)C)SC3=NC2=O)cc1 was read as NPSR antag -45%, ALDH1A1 block 16µM* and IMPase Li inh 4%.
O=C(CN1C(=O)S/C(=C/c2ccc(N3CCOCC3)cc2)C1=O)N1CCOCC1 was read as NPSR antag -23%, ALDH1A1 block inconclusive, HPGD inh -11%, 12-hLO inh -1% and IMPase Li inh 4%.
Screening Cc1ccc(-c2c[nH]c(=S)n2-c2ccccc2F)cc1 returned NPSR antag -19%, ALDH1A1 block 2µM* and IMPase Li inh 6%.
`CCn1c(SCC(=O)Nc2ccc(Cl)cc2)nc2nc3c(cc2c1=O)CCCC3` gave NPSR antag -46%, ALDH1A1 block inconclusive, IMPase cell inh -6, HPGD inh -10%, 12-hLO inh -7% and IMPase Li inh 16%.
Cn1c(C(=O)NCc2cccnc2)cc2sc(Cl)cc21 was read as NPSR antag 9%[46.1 µM], ALDH1A1 block 9%, IMPase cell inh 1, HPGD inh inconclusive, 12-hLO inh -2% and IMPase Li inh 1%[38.3 µM].
`CCCS(=O)(=O)c1nc(S(=O)(=O)c2ccc(C)cc2)c(NCCCN2CCOCC2)s1` gave NPSR antag -3%[46.1 µM], ALDH1A1 block 14µM*, IMPase cell inh 6, HPGD inh -15%, 12-hLO inh -1% and IMPase Li inh -1%[38.3 µM].
For CCN(CC)S(=O)(=O)c1cc(NC(=O)c2ccc(Br)s2)ccc1C the results were NPSR antag inconclusive, ALDH1A1 block 15% and IMPase Li inh 20%.
`CN1C(=S)SC(N2OC3C(=O)N(c4ccccc4)C(=O)C3C2c2ccc(Cl)cc2)C1(C)C` (stereo not drawn) gave NPSR antag -8%[46.1 µM], ALDH1A1 block 18%, IMPase cell inh 9, HPGD inh -5%, 12-hLO inh -2% and IMPase Li inh 3%.
O=C(O)Cn1cc(C(=S)N2CCCCC2)c2ccccc21 was read as NPSR antag 12%, ALDH1A1 block 10µM* and IMPase Li inh 4%.
For NS(=O)(=O)c1ccc(CNC(=O)c2cc(-c3ccccn3)nc3ccc(Cl)cc23)cc1 the results were NPSR antag 13µM*, ALDH1A1 block 2% and IMPase Li inh inconclusive.
